Reference: PubChem BioAssay (NCI)
The panel holds about 79,000 compounds, 15% with a hit somewhere; the sample as a whole holds those more often. Activity calls are given as the source filed them. No stated cut-off is given here; in the data, active means growth inhibition above about 70%; inactive means the rest.

What was measured:
[1] = NCI Yeast Anticancer Drug Screen. Data for the rad50 strain (AID 155);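 further: 0% = growth of vehicle-only cultures of the same strain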; settings: S. cerevisiae rad50 strain growth inhibition; at 50.0 µM; active compounds read high
In short: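 Readout: growth inhibition relative to vehicle-treated cultures. Compound exposure was carried out in a genetically defined yeast strain deficient in DNA damage repair.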

[2] = NCI Yeast Anticancer Drug Screen. Data for the mec2-1 strain (AID 157); settings: S. cerevisiae mec2-1 strain, at 50.0 µM, active compounds read high
In short: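 Readout is yeast growth inhibition, normalised to vehicle-treated controls, in the mec2-1 strain exposed to compound.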

[3] = NCI Yeast Anticancer Drug Screen. Data for the sgs1 mgt1 strain (AID 161);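 further: 0% = growth of cultures given vehicle only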; settings: S. cerevisiae sgs1 mgt1 strain, at 50.0 µM, active compounds read high
In short: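 Percent growth inhibition was derived by comparing compound-exposed mutant yeast with vehicle-exposed cultures. The strain carries alterations in DNA damage repair.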

[4] = NCI Yeast Anticancer Drug Screen. Data for the cln2 rad14 strain (AID 165);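 further: 0% = growth equal to vehicle treated cultures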; settings: S. cerevisiae cln2 rad14 strain, at 50.0 µM, active compounds read high
In short: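 Relative to vehicle controls, growth inhibition of compound-treated cln2 rad14 yeast was recorded.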

[5] = NCI Yeast Anticancer Drug Screen. Data for the bub3 strain (AID 167); settings: S. cerevisiae bub3 mutant strain, at 50.0 µM, active compounds read high
In short: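 Readout: yeast growth inhibition, expressed relative to vehicle-only wells. The test organism is a mutant strain from a panel with lesions in DNA repair or checkpoint genes.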

[6] = NCI Yeast Anticancer Drug Screen. Data for the mlh1 rad18 strain (AID 175); settings: S. cerevisiae mlh1 rad18 strain growth inhibition; at 50.0 µM; active compounds read high
In short: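 Test agents were incubated with a yeast strain of defined genotype (DNA damage repair defect). Inhibition of growth was derived by comparison with vehicle-exposed cultures.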

Measured: growth inhibition

O=C1c2ccccc2C(=O)N1CC(F)(F)F
inactive: [1] -11.9% | [2] -4.75% | [3] -9.5% | [4] 8.25% | [5] 5.6% | [6] -12.3%

Cc1cc(C(=O)c2ccccc2)ccc1[N+](=O)[O-]
inactive: [1] 23.1% | [2] -11% | [3] -7.35% | [4] -0.5% | [5] -0.65% | [6] 7.1%

CC1=C(C(=O)Nc2ccccc2C)C(c2ccco2)C(C(=O)Nc2ccccc2C)=C(C)N1C
inactive: [1] -7.45% | [2] -6.6% | [3] -38.1% | [4] -15.5% | [5] -9.6% | [6] -8.8%

CC(=O)NNC(=S)N/C=C(\C#N)C(=O)c1ccc2ccccc2c1
inactive: [1] -59.4% | [2] -22.2% | [3] -12.7% | [4] -1.1% | [5] -25.5% | [6] -53%

COCC(C)OC(=O)c1ccccc1Cl (stereo unspecified)
inactive: [1] 7.65% | [2] 10.3% | [3] 5.95% | [4] 2.65% | [5] 21.1% | [6] 24.3%

CCC(CCC#N)(CCC#N)C(=O)c1ccc(C)s1
inactive: [1] 1.5% | [2] -4.3% | [3] 1.3% | [4] -19.8% | [5] 0.1% | [6] 2.45%

N[C@@H]1c2c(Br)sc(N3CCOCC3)c2C(=O)[C@@H]1O
inactive: [1] 10.8% | [2] -10.4% | [3] 4.1% | [4] -18.6% | [5] 5.4% | [6] -31.6%

CC(C)C(=O)N(C(C)C)C(C)C
inactive: [1] 25.2% | [2] 12.5% | [3] 8.5% | [4] -21.6% | [5] -0.55% | [6] 38%

C(=C(/C=C/C(=C/c1ccccc1)c1ccccc1)c1ccccc1)\c1ccccc1
inactive: [1] 33.5% | [2] 13.8% | [3] -11.7% | [4] -59% | [5] 0.65% | [6] -0.65%

CSc1cc(Cl)c(C)cc1S(=O)(=O)NC(=O)NNc1ccc(Cl)cc1
inactive: [1] 23.9% | [2] 11.2% | [3] 10.6% | [4] 7.55% | [5] -3.75% | [6] 51.6%

COC(=O)C(=[N+]=[N-])C(=O)c1ccc([N+](=O)[O-])cc1
inactive: [1] 65.5% | [2] 23.9% | [3] 40.1% | [4] 41.8% | [5] 20.6% | [6] 42.3%

O=C1NC(=O)C2(CCN(Cc3ccccc3)CC2)N1c1ccccc1
inactive: [1] 8.95% | [2] 0.1% | [3] -5.1% | [4] 6% | [5] 13.3% | [6] 3.15%

O=C(CN=C(CN(c1ccccc1)c1ccccc1)Oc1c(Cl)cc(Cl)cc1Cl)n1cnc2ccccc21
inactive: [1] 0.9% | [2] -9% | [3] 35.3% | [4] -63.4% | [5] -46.4% | [6] 10.4%

CC1(C)/C(=C/N=O)N(O)C(C)(C)N1O
inactive: [1] -26.9% | [2] -34.6% | [3] -43.8% | [4] 5.75% | [5] -35.9% | [6] -15.2%

COc1ccccc1C1c2cc3c(cc2OC(C)(OC)C1C)OCO3 (stereo unspecified)
inactive: [1] -3.4% | [2] -17.2% | [3] 18.1% | [4] -12.7% | [5] -10.2% | [6] 14.1%

CCOc1snc(C(Cl)(Cl)Cl)c1Cl
inactive: [1] 9.7% | [2] 15.3% | [3] 5.05% | [4] 18% | [5] 22.3% | [6] 8.2%

COC(=O)C1=C(NC(=O)Nc2ccc([N+](=O)[O-])cc2)OC(C)(C)C1c1ccc(Cl)cc1 (stereo unspecified)
inactive: [1] 23.6% | [2] 9.15% | [3] 6.45% | [4] -6.1% | [5] 1.1% | [6] 29.6%

COC(=O)C1CCC=CC1OC(C)=O (stereo unspecified)
inactive: [1] 1.65% | [2] -12.6% | [3] 2.6% | [4] 4.45% | [5] 5.25% | [6] 3.2%

N/N=C1\C(=O)N(C2CCCCC2)C(=O)C1C(=O)NC1CCCCC1 (stereo unspecified)
inactive: [1] -10.9% | [2] -1.2% | [3] -15% | [4] -10.8% | [5] -20.4% | [6] -32.2%

CCOc1ccc2nc(NC(=O)C(=O)C(C#N)CC(C)(C)C=O)sc2c1 (stereo unspecified)
inactive: [1] -13.8% | [2] -22.8% | [3] -17.6% | [4] 7.7% | [5] -12.6% | [6] -28.1%

COC(=O)c1cc2c(o1)Sc1ccccc1NC2=O
inactive: [1] -4.3% | [2] -29.9% | [3] -12.6% | [4] 3.65% | [5] -8.55% | [6] 10.7%

O=C1Nc2cc(Cl)ccc2N=CC1NC(=O)C(c1ccccc1)c1ccccc1Cl (stereo unspecified)
inactive: [1] -33.1% | [2] -11.6% | [3] -6.15% | [4] -15.9% | [5] -6.8% | [6] -17.8%

CCOC(=O)C1=C(C(C)=O)C(c2ccc(OC)c(OC)c2)C(C(C)=O)=C(C(=O)OCC)N1
inactive: [1] 35.5% | [2] 12.9% | [3] 8.9% | [4] 35% | [5] -4.95% | [6] 8.55%

O=C(O)C(Br)C(Br)C(=O)Nc1ccc(Br)cc1 (stereo unspecified)
inactive: [1] -6.35% | [2] -24.4% | [3] 22.8% | [4] -3.85% | [5] 34.1% | [6] 27.4%

CC1(C)C(=O)C(C)(C)C(=O)C(C)(C)C1=O
inactive: [1] 2.45% | [2] -15.7% | [3] 5.4% | [4] 16.9% | [5] 11.3% | [6] -0.3%

ClC1CC[N-]CC1.ClC1CC[N-]CC1.O=C(O)CC(=O)O.[Pt+2]
inactive: [1] 53.2% | [2] 55.4% | [3] 68.5% | [4] -23.4% | [5] 23.4% | [6] 45.5%

C/C=C(\C)C(=O)N1c2ccccc2CC1c1c(C)[nH]c2ccccc12 (stereo unspecified)
inactive: [1] 29.1% | [2] 3.65% | [3] 21.2% | [4] 19.9% | [5] 23.8% | [6] 11.1%

O=C1CSC(=S)N1/N=C/c1ccc([N+](=O)[O-])s1
active: [1] 97.8% | [2] 98.8% | [3] 98.3% | [4] 98.5% | [5] 98.8% | [6] 98.8%

CO/N=C(\C(=O)N(C)n1cnnc1)c1csc(NC(c2ccccc2)(c2ccccc2)c2ccccc2)n1
inactive: [1] 21.7% | [2] 13.2% | [3] 11.8% | [4] 25.1% | [5] 18.8% | [6] 28%

O=C(Oc1ccc([N+](=O)[O-])cc1)C(CSC(c1ccccc1)(c1ccccc1)c1ccccc1)NC(c1ccccc1)(c1ccccc1)c1ccccc1 (stereo unspecified)
inactive: [1] -3.05% | [2] 20.9% | [3] 6.5% | [4] -19.8% | [5] -3.6% | [6] 23.9%

Cc1ccc(C(=O)C(c2nc3n(c2O)/C(=N/C(=O)Nc2ccc(Cl)cc2)N=N3)c2nc3n(c2O)/C(=N/C(=O)Nc2ccc(Cl)cc2)N=N3)cc1
inactive: [1] -44.1% | [2] -29.2% | [3] -27.2% | [4] -39% | [5] -29.1% | [6] -25.4%

COc1ccc(C(OC2OC(n3cnc4c(=S)nc(N)[nH]c43)CC2OC(C)=O)(c2ccccc2)c2ccc(OC)cc2)cc1 (stereo unspecified)
inactive: [1] 17.9% | [2] 21.9% | [3] 11.2% | [4] -54.4% | [5] 23.4% | [6] 24.4%

O=C1c2cc([N+](=O)[O-])ccc2-c2c(F)cc(F)cc21
inactive: [1] -58.5% | [2] -8.05% | [3] 9.35% | [4] -50.4% | [5] -2.1% | [6] -10.7%

CC(=O)CC(=O)Nc1ccccc1C(C)C
inactive: [1] 12.9% | [2] 8.1% | [3] 16.1% | [4] 7.4% | [5] -7.85% | [6] -1.7%

Cc1nn(C(=O)c2ccc(Cl)cc2)c2c1C(c1ccccc1)SC(N)=N2 (stereo unspecified)
inactive: [1] -18.6% | [2] -38% | [3] -5.15% | [4] 6.2% | [5] 18.4% | [6] -3.5%

CO[C@H]1C[C@H]2[C@@H]3CCC4=CC(=O)CC[C@]4(C)[C@H]3CC[C@]2(C)[C@@]1(O)C(=O)CO
inactive: [1] -7.35% | [2] -9.25% | [3] -17% | [4] -14.9% | [5] -11.7% | [6] -27.6%

COc1ccc(O)c(/C=N/NC(N)=S)c1
inactive: [1] 23.8% | [2] -24.8% | [3] -4.45% | [4] -115% | [5] -24.8% | [6] -11.4%

Cc1ccc2cccc(N)c2n1
inactive: [1] 21.4% | [2] -0.15% | [3] -8% | [4] -33.5% | [5] 18% | [6] 7.2%

O=C1Cc2c(-c3cccs3)cc(-c3ccccc3)nc2-c2ccccc2N1
inactive: [1] 0% | [2] -3.9% | [3] 3.4% | [4] 18.2% | [5] -4.75% | [6] 7.85%

Cc1ccc(C(CCCl)OC(C)C)cc1 (stereo unspecified)
inactive: [1] 7% | [2] 7.35% | [3] 22% | [4] 25.2% | [5] 22.6% | [6] 17.8%

C[Si](C)(C)/C(=N/Nc1ccc([N+](=O)[O-])cc1[N+](=O)[O-])c1ccccc1
inactive: [1] -13.2% | [2] 9.9% | [3] -12.9% | [4] -13.6% | [5] -7.9% | [6] -7.15%
